Calls of active or inactive are those of the source. Rule for the calls: active = hit-call score of the fitted dose curve at least 0.9, where 1 is the maximum; inactive = score below 0.9.

Read-out in the assay: Apolipoprotein A-V (APOA5) gene, APOA5 (gene 116519)
Kind of assay: LTEA_HepaRG_APOA5: Life Technologies and Expression Analysis (LTEA) Assay for Apolipoprotein A-V (APOA5) gene using HepaRG (AID 2283474). As to conditions: mRNA level, 48 h; actives raise or lower the signal. As to the method: LTEA_HepaRG is a cell based, multiplexed-readout assay that uses HepaRG, a human liver cell line, with measurements taken at 48 hours after chemical dosing on a 96-well plate.LTEA_HepaRG_APOA5 is one of 102 assay component(s) measured in the LTEA HepaRG cell culture assay. It is a marker of Steatosis.Data from the assay component LTEA_HepaRG_APOA5 was analyzed into 1 endpoint. This assay endpoint, LTEA_HepaRG_APOA5, was analyzed with bidirectional fitting relative to DMSO as the negative control and baseline of activity. Using a type of inducible reporter, measures of mRNA induction for gain or loss-of-signal activity can be used to understand regulation of transcription factor activity. To generalize the intended target to other relatable targets, this assay endpoint is annotated to the apolipoprotein intended target family, where the subfamily is Steatosis.
A total of 1060 chemcials from the ToxCast library were tested in eight-point concentration-response experiments. Cell culture and cytotoxicity assays were conducted at Thermo Fisher Scientific's Custom Services facility (Madison, WI). A single lot of human HepaRG cells (Thermo Fisher Scientific, Frederick, MD) was used for the cell culture experiments. 96-well format collagen type I coated plates of human HepaRG cells were prepared using established methods. Briefly, cryopreserved HepaRG cells were thawed, plated at a density of approximately 100,000 cells/well in HepaRG Thaw, Plate, and General Purpose media (HPRG770, Thermo Fisher Scientific), and incubated for 48 hours. 0.5% DMSO was selected as vehicle control to balance the requisite need of DMSO in HepaRG cultures to maintain differentiation (for example, baseline metabolism, proportions of hepatocytes vs. cholangiocytes), while enabling further hepatic receptor pathway activation (for example, PXR and CAR) in response to chemical exposure. 48 hours after plating, the culture medium was replaced with HepaRG Serum-Free Incudtion Media. Cells were exposed to each test chemical in duplicate and maintained in CO2 incubators for another 48 hours. Chemical plates were thawed to room temperature and 200x concentrations of treatment groups were prepared. 8-point conentration-reponse curves were made with the highest exposure at 100 uM, followed by half-log dilutions, all in 0.5% DMSO. Each test plate contained variouse controls, induction positive controls (1mM phenobarbital), cytotoxicity positive controls ([…] aflatoxin B1), vehicle controls (0.5% DMSO), and total lysis controls (0.5% DMSO). Cell morphology images were taken using an Essen IncuCyte FLR automated microscope, with six 96-well plates imaged in about 24 minutes. Images were captured and exported and JPEG files. Spent culture media was transfered to black-well plates for the LDH assay, and remaining media was sorted at -80 C for later use. Cells were treated with RLT buffer and frozen until shipped for gene expression analysis. Total RNA was isolated from the cell suspension in 75 uL of Buffer RLT (Qiagen, Germantown, MD 20874) by Quintiles/Expression Analysis (Durham, NC) using a custom isolation procedure. Total RNA from each plate well was transferred to a preamplification plate. Fluidigm's 96.96 Dynamic ArrayTM (Fluidigm, Amsterdam, the Netherlands) technology was used for gene expression analyses by quantitative reverse transcription polymerase chain reaction (qRT-PCR, performed by Quintiles/Expression Analysis, Durham, NC)89. Standard TaqManTM Assays (Applied Biosystems/ThermoFisher Scientific, Foster City, CA) were used to assess the expression of 93 genes selected based on their selectivity and sensitivity to important hepatic receptors known to be modulated by environmental chemicals; importance in human hepatocyte functionality; and hepatotoxicity. […]
In general, AC50 refers to the concentration giving half of the maximal activity seen. `OC12N=C(c3ccccc3)SC1Cc1cc(Cl)ccc12` (stereo not given): the AC50 is 25.2 µM (active).

As for `CCCCCCCCCCCO`, the molecule was classed as inactive.

As for `CCCCCCCCOc1ccc(C(=O)c2ccccc2)c(O)c1`, the molecule was classed as inactive.

Consider `c1ccc2n[nH]nc2c1`, for which the molecule was classed as inactive.

Regarding `CC1=CC(=O)/C(=C(/C)O)C(=O)O1`, the molecule was classed as inactive.

Regarding `CC1(C)NC(=O)N(c2ccc([N+](=O)[O-])c(C(F)(F)F)c2)C1=O`, the concentration at half-maximal activity (AC50) is 67.9 µM (active).

As for `COc1ccc2cc(S(=O)(=O)N[C@H](CC(=O)N[C@H](Cc3ccc(CN4[C@H](C)CCC[C@@H]4C)cc3)C(=O)N(C)C(C)C)c3ccc4c(c3)OCO4)ccc2c1`, the molecule was classed as inactive.

As for `COCC(C)OCC(C)OCC(C)O` (stereo not given), the molecule was called inactive.

Take `CC(C)(C)c1csc(-c2cc3cc(OCc4ccccc4CC(=O)O)ccc3o2)n1`: the half-maximal activity concentration (AC50) is 20 µM (active).

Consider `CCCCCCCCN(C)CCCCCCCC`, for which the molecule was called inactive.

With `O=C1c2ccccc2C(=O)N1CCc1noc(-c2ccc(CN3CCCCCC3)s2)n1`, the result was inactive.

With `O=C(O)c1ccccc1-n1cc(C(=O)O)c(=O)c2cc(Nc3c(F)cc(F)cc3Cl)c(Cl)cc21`, the molecule was called inactive.

As to `Cc1ccc(C(C)C)cc1`, the call was inactive.

As for `O=c1[nH]sc2ccccc12`, the outcome was inactive.

`CC(O)CC(C)(C)O` (stereo not given): the call was inactive.

As for `Clc1cc(Cl)c2c(c1)N=C1CCCCCN1C2`, the outcome was inactive.

In the case of `CC(C)(c1cc(Br)c(O)c(Br)c1)c1cc(Br)c(O)c(Br)c1`, the call was inactive.

Turning to `O=C(Nc1ccc(Cl)cc1)Nc1ccc(Cl)c(Cl)c1`, the AC50 was 21.4 µM (active).

With `Cc1oc2c(NC(=O)c3c(Cl)cccc3Cl)cccc2c1C(C)(C)O`, the AC50 is 50.7 µM (active).

With `CN(C)c1ccc(C(=C2C=CC(=[N+](C)C)C=C2)c2ccc(N(C)C)cc2)cc1`, the AC50 is 5.32 µM (active).

`Cc1cc(F)ccc1-c1cc(N2CC[C@@H](O)[C@H]2CO)ncc1N(C)C(=O)C(C)(C)c1cc(C(F)(F)F)cc(C(F)(F)F)c1`: the AC50 was 12.9 µM (active).

Consider `c1ccc2ccccc2c1`, for which the molecule was classed as inactive.

Consider `CCO[Si](CCCNC(N)=O)(OCC)OCC`, for which the result was inactive.

As to `O=C(O)Cn1c(=O)n(Cc2ccc(Br)cc2F)c(=O)c2ccc(Cl)cc21`, the molecule was classed as inactive.

For the molecule `CC[C@@H]1C[C@H](N(Cc2cc(C(F)(F)F)cc(C(F)(F)F)c2)C(C)=O)c2cc(C(F)(F)F)ccc2N1C(=O)OC(C)C`, the molecule was classed as inactive.

Regarding `Oc1ccccc1`, the result was inactive.

For `CC(C)(O)c1ccc(CNC(=O)c2cccnc2Oc2ccc3nonc3c2)cc1`, the outcome was inactive.

With `COc1cc(C(=O)NC2CCN(C)CC2)ccc1Nc1ncc2c(n1)N(C1CCCC1)CC(F)(F)C(=O)N2C`, the half-maximal activity concentration (AC50) is 4.65 µM (active).

Regarding `CCCCOC(=O)c1ccc(O)cc1`, the molecule was called inactive.

With `CCN(Cc1cccc(S(=O)(=O)O)c1)c1ccc(C(=C2C=CC(=[N+](CC)Cc3cccc(S(=O)(=O)O)c3)C=C2)c2ccccc2S(=O)(=O)[O-])cc1`, the outcome was inactive.

On to `CCCCCCCCCCCC[N+](C)(C)C`, for which the concentration at half-maximal activity (AC50) is 79.4 µM (active).

Turning to `NCc1cccc(C2CCN(C(=O)c3ccc(C#Cc4ccccc4F)o3)CC2)c1`, the concentration at half-maximal activity (AC50) is 80.5 µM (active).

Regarding `CN(C)C(=O)C1(N2CCCCC2)CCN(CC[C@@]2(c3ccc(Cl)c(Cl)c3)CN(C(=O)c3ccccc3)CCO2)CC1`, the result was inactive.

Take `CCCOC(=O)c1cc(O)c(O)c(O)c1`: the call was inactive.

As to `O=c1ccc2ccccc2o1`, the molecule was called inactive.

As to `C[C@]12CC[C@@H]3c4ccc(O)cc4CC[C@H]3[C@@H]1CCC2=O`, the call was inactive.

Take `CCCCCCCCCCCCO`: the outcome was inactive.

Take `O=CCCCC=O`: the molecule was called inactive.

Take `O=C1CCC(C2CCCCC2)CC1`: the molecule was classed as inactive.

As for `CC/C(=C(/CC)c1ccc(O)cc1)c1ccc(O)cc1`, the AC50 is 50 µM (active).
